Bioassay records as filed in PubChem BioAssay.
Most compounds without a hit are left out; they make up all but 10% or so of the library.
GPT2 inh: inhibitors of human GPT2 alanine aminotransferase. 0.25% of 100,000 active. Recombinant GPT2, coupled pyruvate oxidase/HRP Amplex Red fluorescence. Potency, µM (series often up to 57.7 µM), for the others: at the highest dose activity change, negative = inhibition, most hits filed as inhibitors; further: nearly all actives have a fitted effect of over 60% in size
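Inhibition is scored from Amplex Red fluorescence generated when pyruvate oxidase and HRP act on pyruvate released by GPT2. Reactions contain 10ng/uL enzyme, 250uM a-KG and 2mM L-alanine and run 30 min at room temperature.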
HEK293 tox: cytotoxic compounds in HEK 293 cells. HEK 293 viability, ATP luminescence (CellTiter-Glo), 48-72 h. Potency, µM (highest dose often 115 µM), for inactives: top-dose activity change, negative = cytotoxicity, most hits filed as inhibitors. 6.6% of 94,000 active; further: nearly all actives have a fitted effect of over 60% in size
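250 HEK 293 cells/well; compound by pintool; incubated 48 or 72 hr at 37 degree Celsius; CellTiter-Glo added, 10 min RT, luminescence imaged.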
hNpr1 antagonist: human Npr1 receptor antagonism | P16066 | HEK293 hNpr1 GloSensor cGMP, ANP-stimulated luminescence | Potency, µM (doses to about 46.3 µM), for the others: top-dose activity change, negative = inhibition, actives largely listed as inhibitors | 1.6% of 76,000 active; calls by dose curve; further: nearly all actives have a fitted effect of over 60% in size
Target sequence (P16066 whole entry, looked up): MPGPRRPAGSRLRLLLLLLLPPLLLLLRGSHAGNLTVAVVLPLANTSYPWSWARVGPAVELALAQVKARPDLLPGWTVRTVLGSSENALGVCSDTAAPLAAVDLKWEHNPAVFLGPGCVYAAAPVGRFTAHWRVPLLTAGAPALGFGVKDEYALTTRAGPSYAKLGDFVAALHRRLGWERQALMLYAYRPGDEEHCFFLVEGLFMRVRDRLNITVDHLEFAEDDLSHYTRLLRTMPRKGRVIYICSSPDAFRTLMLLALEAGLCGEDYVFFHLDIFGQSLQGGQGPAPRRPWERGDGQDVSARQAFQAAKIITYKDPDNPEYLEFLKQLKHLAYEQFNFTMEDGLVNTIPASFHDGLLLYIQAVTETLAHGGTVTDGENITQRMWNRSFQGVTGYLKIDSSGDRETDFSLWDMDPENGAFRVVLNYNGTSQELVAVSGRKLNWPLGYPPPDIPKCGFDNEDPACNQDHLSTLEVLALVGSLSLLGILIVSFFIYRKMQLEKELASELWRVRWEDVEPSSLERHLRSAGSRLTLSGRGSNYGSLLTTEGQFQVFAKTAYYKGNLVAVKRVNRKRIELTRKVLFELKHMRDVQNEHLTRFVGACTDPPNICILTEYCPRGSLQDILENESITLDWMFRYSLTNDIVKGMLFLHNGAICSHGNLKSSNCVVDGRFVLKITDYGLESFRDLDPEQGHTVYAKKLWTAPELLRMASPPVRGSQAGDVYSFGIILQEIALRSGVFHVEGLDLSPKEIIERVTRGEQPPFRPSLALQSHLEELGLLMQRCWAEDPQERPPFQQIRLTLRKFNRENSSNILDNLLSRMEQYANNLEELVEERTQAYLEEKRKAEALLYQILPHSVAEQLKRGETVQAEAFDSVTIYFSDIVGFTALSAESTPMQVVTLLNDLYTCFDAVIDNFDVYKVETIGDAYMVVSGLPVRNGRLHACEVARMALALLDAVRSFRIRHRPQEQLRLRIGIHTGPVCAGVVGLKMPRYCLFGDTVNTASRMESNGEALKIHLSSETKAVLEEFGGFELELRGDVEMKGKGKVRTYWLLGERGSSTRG
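Compound pre-incubated 30 min at room temperature on GloSensor-loaded HEK293 cells stably carrying hNpr1 and the pGS-40F cGMP biosensor. Stimulation uses hNppA at 0.1 nM final; luminescence is taken at baseline and 20 min post-agonist.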
3T3 cytotox: kills NIH 3T3 cells | NIH 3T3 viability, CellTiter-Glo ATP luminescence, 48-72 h | Potency, µM (series often up to 96.7 µM), inactives show at the top dose activity change, negative = cytotoxicity, usual class: inhibitors | 4.3% of 94,000 active | AID 1345082; further: nearly all actives have a fitted effect of over 55% in size
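Cytotoxicity was measured by CellTiter-Glo ATP luminescence after 48 or 72 h compound exposure at 37 °C. Mouse NIH 3T3 fibroblasts were seeded at 400 cells/well and dosed by 23 nL pin transfer.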
FLuc inh: blocks purified firefly luciferase enzyme activity. 2.5% of 76,000 active. purified P. pyralis luciferase, luminescence, biochemical. P08659. Potency, µM (highest dose often 115 µM), actives largely listed as inhibitors; further: nearly all actives have a fitted effect of over 65% in size
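Purified 10nM P. pyralis luciferase with 10uM D-luciferin and 10uM ATP in 50mM Tris acetate pH 7.5, 10mM Mg acetate, 0.01% Tween-20, 0.05% BSA. qHTS titration; luminescence read by CCD imager.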
An asterisk follows results filed as active; i = inactive; ? = inconclusive; . = no result shown; [ ] = remark or other dose. Unless noted, the call rests on the fitted dose curve; in most records, active means well fitted curve in the direction sought with a large enough effect; inconclusive means small, poorly fitted or top-dose-only effect, or another doubt; inactive means no such curve, though single readings can be large; an effect the other way counts as inactive or inconclusive. On the % scale 0 is the no-effect control and ±100 the full control effect; potency means the concentration at half of the fitted maximal effect.

SMILES	GPT2 inh	HEK293 tox	hNpr1 antagonist	3T3 cytotox	FLuc inh
C[C@@H](CN1CCC(n2c(=O)[nH]c3cc(Cl)ccc32)CC1)NC(=O)c1ccc2ccccc2c1	i	.	.	.	.
Cc1c(Cl)cccc1NC(=O)N(C)CC1CCOCC1	-1%	-8%	6%	i	i
CN(C)CCCC(=O)N1Cc2ccccc2CC2(CCCCN2Cc2ccccc2)C1 (stereo not given)	i	79µM*	.	?	.
Cc1nn2c(c1-c1ccnn1C(C)C)N(C(=O)C(C)C)CCC2	-10%[88.5 µM]	i	5%[70.6 µM]	?	i
Cc1cc(=O)n(CC(=O)NC(C)C)c(N2CCc3ccccc3C2)n1	i	?	4%	-3%	i
O=C(Nc1ccc(OC(F)(F)F)cc1)N1CCOC[C@H](Oc2ccccc2)C1	-2%[88.5 µM]	56µM*	?	32µM*	i
O=C(NCCn1ccn2nc(-c3ccc(F)cc3)cc2c1=O)c1ccc2[nH]ccc2c1	i	-22%	0%	-19%	11µM*
COc1ccc(OC)c(CNC(=O)C2(C)CCCCC(=O)N2)c1 (stereo not given)	i	9%	0%	i	i
CC1=C[C@@H](CN2CCN(c3ncccn3)CC2)[C@H](C(C)C)C[C@H]1Cc1nnc(COc2ccc(F)cc2)o1	i	25µM*	-25%	40µM*	i
COc1cccc(NC(=O)NC[C@H]2O[C@@H](CC(=O)N3CCc4ccccc43)[C@H](O)[C@@H]2O)c1	-4%	3%	-8%	-26%	i
Cc1csc(NC(=O)C2CC(=O)N(c3n[nH]c4ccccc34)C2)n1 (stereo not given)	-11%	-19%	-1%	-11%	i
O=C(NC1CCCN(c2cc(-c3ccc(F)cc3)[nH]n2)C1)c1ccc(F)c(F)c1 (stereo not given)	i	45µM*	-28%	?	i
CN(C)c1cccc(-c2cc(C(=O)NCCc3ccccn3)c3c(c2)ncn3C)c1	i	?	-1%[70.6 µM]	?	i
C#CCNC(=O)c1ccc2nnc(-c3ccc(Cl)cc3)n2c1	-2%[88.5 µM]	-18%[172 µM]	.	?	.
CC1=Nc2cc(C(=O)NCCCN(C)C)ccc2Sc2ccc(F)cc21	-13%	50µM*	2%	?	i
Cn1nc2n(c1=O)CCN(S(=O)(=O)c1ccccc1C(F)(F)F)CC2	i	-13%	-1%	-13%	i
COc1ccc2cc1Nc1ccc(cc1)C[C@H](NC(=O)Cc1cccc(Cl)c1)C(=O)N(C)[C@H](C(=O)NCCC(C)C)C2	i	?	-1%	25µM*	i
COCC(=O)NC1CCN(C(=O)c2ccc(-c3cccc(OC)c3)cc2)CC1	i	?	.	?	.
O=c1cc(-c2ccncc2)oc2c(-c3ccccc3Oc3ccccc3)nccc12	3%[88.5 µM]	?	3%[70.6 µM]	?	i
c1cncc(Cc2noc(C3CN(Cc4ccsc4)C3)n2)c1	-24%	?	-6%	25µM*	i
Cc1ccc(-c2cccc(CN3CCCC3C(=O)NCc3ccccc3)c2)cc1Cl (stereo not given)	.	50µM*	.	45µM*	.
CC(C)(C)CC(=O)NCCc1noc(-c2ccccc2)n1	i	-9%	3%	-25%	i
O=C(O)CCC(=O)N1CCC2(CC1)Cc1ccccc1N(C(=O)c1ccc(Cl)cc1)C2	-13%	i	.	32µM*	.
Cn1c2c(c3cc(F)ccc31)CN(C(=O)Nc1cccc(Cl)c1)CC2	5%	?	?	20µM*	?
COc1ccccc1-c1cccc(C(=O)N2CCN(C(=O)c3ccccc3F)CC2)c1	3%	89µM*	.	-24%	.
CO[C@H]1C(=O)N(C(C)C)[C@H]1C1CCN(Cc2ccc(C)s2)CC1	i	i	2%	i	i
CCCN1C(=O)CCc2cc(NC(=O)c3ccc4c(c3)OCO4)ccc21	-10%	45µM*	-3%	?	32µM*
CCCNC(=O)N1CCC(c2noc(-c3ccccc3)n2)C1 (stereo not given)	-2%	?	1%	?	i
O=C(Nc1ccc2c(c1)OCCO2)N1CCCC(Cn2cnc3cccnc32)C1 (stereo not given)	i	6%	3%	-1%	28µM*
Oc1cccc(-c2cc(C3=CCOCC3)c3cncn3c2)c1	?	?	-11%[70.6 µM]	100µM*	i
